JMJD2A Tudor: blocks the human JMJD2A Tudor domain; Potency, µM (highest dose often 114 µM), for inactives: at the highest dose activity change, negative = inhibition, most hits filed as inhibitors; AlphaScreen JMJD2A-Tudor / H3K4me3 peptide binding; actives 4.4% (n = 390,000); AID 504339; also: % is scaled to controls: 0 for no effect and ±100 for the full control effect; nearly all actives have a fitted effect of over 50% in size
Sfp PPTase inh: blocks B. subtilis Sfp PPTase activity | Q9F4F7 | Biochemical Sfp PPTase activity, qHTS | Potency, µM, for inactives: largest response in the series, negative = inhibition, most hits filed as inhibitors | actives 3.5% (n = 310,000) | AID 1490;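 also: the enzyme is Sfp with the accession as filed and its product quenches rhodamine fluorescence; 0% = enzyme reaction without inhibitor and -100% = no enzyme wells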
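Fluorescence-quenching assay with 15 nM Sfp, 5 uM rhodamine-CoA and 12.5 uM BHQ-2-labelled ybbR peptide in pH 7.6 Hepes/MgCl2 buffer. Enzyme was pre-incubated with compound for 15 min at room temperature. Rate was taken from the 30-min fluorescence change (525/598 nm).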
PLK1 PBD block: inhibitors of human PLK1 polo-box domain binding. P53350. Plk1 PBD binding of FITC phosphopeptide, fluorescence polarization. Potency, µM, without a hit: max response, negative = inhibition, most hits filed as inhibitors. actives 2.8% (n = 360,000); also: series mostly up to about 57 µM; % is scaled to controls: 0 for no effect and ±100 for the full control effect; nearly all actives have a fitted effect of over 65% in size
Target sequence (P53350 whole entry, looked up, the tested form may be a part): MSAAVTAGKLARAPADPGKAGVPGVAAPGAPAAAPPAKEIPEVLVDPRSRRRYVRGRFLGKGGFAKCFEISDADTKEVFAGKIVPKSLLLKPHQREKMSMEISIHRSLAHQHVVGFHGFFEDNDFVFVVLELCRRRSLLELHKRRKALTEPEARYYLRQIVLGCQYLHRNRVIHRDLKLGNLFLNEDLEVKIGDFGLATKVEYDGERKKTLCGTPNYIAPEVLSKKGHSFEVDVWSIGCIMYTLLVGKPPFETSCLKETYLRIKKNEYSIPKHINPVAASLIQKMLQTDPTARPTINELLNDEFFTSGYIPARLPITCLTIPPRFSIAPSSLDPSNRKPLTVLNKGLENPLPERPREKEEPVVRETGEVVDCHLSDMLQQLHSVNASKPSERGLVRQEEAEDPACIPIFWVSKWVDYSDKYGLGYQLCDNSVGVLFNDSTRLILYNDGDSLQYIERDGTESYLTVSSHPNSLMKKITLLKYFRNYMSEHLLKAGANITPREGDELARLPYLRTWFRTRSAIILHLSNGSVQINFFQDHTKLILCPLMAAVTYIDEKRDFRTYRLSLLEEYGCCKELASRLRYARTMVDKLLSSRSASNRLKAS
HP1b binding inh: inhibitors of HP1-beta chromodomain binding to methylated histone tails; actives 0.56% (n = 390,000); AlphaScreen HP1-beta / biotin-H3K9me3 peptide binding; AID 540317; P83916; Potency, µM (titrated, usually from 114 µM), without a hit: top-dose activity change, negative = inhibition, most hits filed as inhibitors; also: nearly all actives have a fitted effect of over 70% in size
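AlphaScreen: HP1-beta (50 nM) preformed 30 min with biotin-H3(1-18)K9me3 peptide (50 nM) in PBS pH 7.4, 0.01% Tween-20. Compound added for 30 min at RT, then streptavidin donor/nickel chelate acceptor beads (10 ug/mL) for 30 min.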
G9a block: G9a (human) methyltransferase inhibition; Potency, µM (highest dose often 102 µM), without a hit: at the highest dose activity, negative = inhibition, actives largely listed as inhibitors; AID 504332; G9a H3K9 monomethylation, AlphaScreen, 2 h; actives 8.8% (n = 350,000); also: % is scaled to controls: 0 for no effect and ±100 for the full control effect; nearly all actives have a fitted effect of over 75% in size
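G9a (20 nM) was preincubated 15 min with compound, then reacted 2 h at room temperature with 500 nM biotin-H3K9 peptide and 20 µM SAM. Monomethyl-H3K9 detected by AlphaScreen using anti-H3K9me1 antibody.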
BAZ2B inh: blocks human BAZ2B | Potency, µM (highest dose often 114 µM), for inactives: top-dose activity change, negative = inhibition, actives largely listed as inhibitors | actives 4.4% (n = 360,000) | AID 504333 | AlphaScreen BAZ2B-H3K14Ac peptide displacement | Q9UIF8; also: % is scaled to controls: 0 for no effect and ±100 for the full control effect; nearly all actives have a fitted effect of over 60% in size
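In this displacement format the biotinylated H3(5-23) peptide acetylated at Lys14 serves as ligand at 50 nM, with BAZ2B at 50 nM in PBS pH 7.4 containing 0.01% Tween-20. Donor and acceptor beads are 10 ug/mL final.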
Numbers without * were called inactive; ? = inconclusive; . = not tested or not shown; [ ] = remark or other dose. Most compounds without a hit are left out; they make up all but 12% or so of the library. Calls follow the shape of the dose curve; as a rule, active = well fitted curve in the direction sought with a large enough effect; inconclusive = small, poorly fitted or top-dose-only effect, or another doubt; inactive = no such curve, though single readings can be large; an effect the other way counts as inactive or inconclusive. Potency is read from the fitted curve at half-maximal effect.

SMILES	JMJD2A Tudor	Sfp PPTase inh	PLK1 PBD block	HP1b binding inh	G9a block	BAZ2B inh
COc1ccccc1CNC(=O)c1ccc(-c2nc(CS(=O)(=O)c3ccc(C)cc3)c(C)o2)cc1	-2.4%	.	.	31.5%	-29.4%[59 µM]	-16.1%
O=C(NCC(c1cccnc1)N1CCN(c2ccccc2F)CC1)C(=O)Nc1ccc(F)cc1F (configuration not stated)	-24.3%	.	.	6.5%	-3.2%[59 µM]	-14.3%
COc1ccc(N2CCN(C(=O)CC(C)S(=O)(=O)c3ccc4c(c3)NC(=O)CO4)CC2)cc1 (configuration not stated)	-35.1%	-2.1%	?	-9.1%	.	-11.3%
CCCNC(=O)CCc1nnc2ccc(N3CCC(C)CC3)nn12	-5.1%	8.6%	0.2%	23.6%	26.2%	7.3%
CCC1(C)CC2(CCCN(CCC(=O)c3ccccc3)C2)CCO1 (configuration not stated)	-8.9%	5.1%	?	30.7%	50.1µM*	0.9%
O=C(Oc1coc(CSc2ncccn2)cc1=O)c1ccc(Br)o1	-4.5%	-12.3%	-22.1%	46.7%	-6.9%[59 µM]	-13.3%
COc1cc(NC(=O)CSc2nnc3c(C)cc4cc(C)cc(C)c4n23)c(C(=O)O)cc1OC	-11.0%	-17.7%	-7.2%	19.6%	.	-15.6%
COc1ccc(S(=O)(=O)N/N=C(/C)c2ccncc2)cc1	-9.1%	1.1%	-18.8%	58.7%	7.08µM*	0.4%
O=C(CN(Cc1ccco1)C(=O)c1cc(=O)[nH]c2ccccc12)Nc1ccccc1Br	-10.0%	11.8%	-7.7%	16.9%	13.2%[59 µM]	0.0%
CC(C)[C@@H]1C(=O)N(S(C)(=O)=O)[C@H]2CCN(C(=O)/C=C\CN3CCCCC3)[C@@H]12	.	16.5%	.	.	.	.
S=C(c1ccc(-c2ccc(Cl)cc2)o1)N1CCCCC1	22.4µM*	20µM*	-18.0%	?	12.6µM*	28.2µM*
COC(=O)C1=C(C(=O)OC)[C@@H]2N(Cc3ccccc3)c3ccccc3[C@@]23C[C@@H](C(=O)OC)N(S(=O)(=O)c2ccc([N+](=O)[O-])cc2)C3=N1	.	-2.9%	.	.	.	.
O=c1c2ccccc2nc(COc2ccccc2)n1/N=C/c1ccc(O)c(O)c1	?	-1.0%	-0.7%	-16.6%	3.16µM*	44.7µM*
C#CCOCCOCCOCCNc1nc(N2CCN(C(=O)[C@H](Cc3ccc(O)cc3)n3cc([C@@H](N)C(C)CC)nn3)CC2)nc(N2CCN(C(=O)[C@H](CCCCN)n3cc([C@@H](N)CC(C)C)nn3)CC2)n1 (some centres not stated)	.	12.6%	.	.	-131.0%[59 µM]	79.4µM*
CC(Sc1nnc(-c2ccco2)n1C)C(=O)Nc1nccs1 (configuration not stated)	31.6µM*	.	-2.2%	20.7%	-30.8%	-33.4%
CCc1ccc(S(=O)(=O)/N=C2\C=C(Nc3ccc(C(=O)O)cc3)C(=O)c3ccccc32)cc1	28.2µM*	-22.3%	-16.8%	?	8.91µM*	7.94µM*
CCC1=NN2C(=N)/C(=C\c3cccn3-c3ccc(C)c(C)c3)C(=O)N=C2S1	?	-22.9%	?	14.3%	-33.0%	-22.2%
Cc1cccc(NC(=S)NNC(=O)c2ccccc2OC(F)F)c1	-22.9%	-4.9%	-17.7%	7.6%	?	11.7%
S=C(NNC(=S)Nc1ccccc1)Nc1ccccc1	-32.8%	50.1µM*	?	?	0.355µM*	-35.2%
Cc1ccc(NC(=O)CSc2ncccc2C(=O)Oc2ccccc2Cl)cc1Cl	-13.1%	.	.	31.6%	?	2.3%
COc1cccc2nc3cc(C)c(C)cc3nc12	-20.3%	?	16.8µM*	5.6%	-26.1%	3.1%
Cc1ccc(-c2cc(C(=O)NN=C3CCCC3)c3ccccc3n2)cc1	-2.0%	0.9%	-3.3%	42.2%	48.0%[12.7 µM]	8.3%
CCOc1ccc(CC(=O)C2C(=O)CC(C)(C)CC2=O)cc1OCC	17.8µM*	?	-3.9%	54.9%	10µM*	?
CCOc1ccccc1CNC(=O)C1CCN(c2nnc(C)c3c(C)n(-c4ccc(C)cc4)nc23)CC1	-17.9%	1.6%	-3.6%	22.6%	-43.3%	-26.0%
CCC(C(=O)NCc1ccc(F)cc1)n1nc(C)n2c(cc3occc32)c1=O (configuration not stated)	-9.0%	9.6%	-4.5%	43.5%	-11.9%	-9.9%
SMILES	JMJD2A Tudor	Sfp PPTase inh	PLK1 PBD block	HP1b binding inh	G9a block	BAZ2B inh
Cc1cc(C)n2nc(C(=O)NC(c3ccccc3)c3ccccc3)nc2n1	-16.1%	18.7%	8.1%	10.2%	20.1%	10.0%
COc1ccc(N(Cc2cccs2)C(=O)Nc2cccc(Cl)c2)cc1	20.2%	.	.	89.9%	14.2%[59 µM]	29.1%
CN(C)c1ccc(/C=C(\NC(=O)c2ccccc2)C(=O)NCCCn2ccnc2)cc1	50.1µM*	4.0%	-9.9%	-25.7%	50.1µM*	28.2µM*
O=C(CN1CCN(c2ccc(O)cc2)CC1)NCC(=O)Nc1ccc(F)c(F)c1F	44.7µM*	.	3.9%	?	?	-1.9%
CCOC(=O)c1ccc(NC(=S)N(CCCN2CCCCCC2)Cc2ccco2)cc1	?	-22.9%	-2.0%	13.5%	?	-38.7%
Cc1cc(C)cc(Oc2nc3c(C)cccn3c(=O)c2/C=C(\C#N)c2nc3ccccc3s2)c1	-8.2%	.	.	45.8%	-49.3%[59 µM]	-2.9%
Cc1ccc2c(c1)N(C(=O)CCC(=O)NCc1cccc(F)c1)CC(C)O2 (configuration not stated)	-18.9%	.	.	26.0%	-5.5%[59 µM]	-0.7%
CC12CC3CC(C)(C1)CC(C(=O)NCc1ccco1)(C3)C2	-21.8%[57.1 µM]	10.4%	26.7µM*	-6.3%	-6.4%	-13.0%
CC(=O)c1ccc(N2C(=O)N(Cc3ccc(F)cc3)c3ccccc3S2(=O)=O)cc1	-20.3%	.	.	-6.0%	7.6%[59 µM]	-3.4%
O=C(Nc1ccc2nc(-c3cccs3)[nH]c2c1)c1ccco1	0.0%	2.8%	0.1%	41.8%	?	1.3%
O=c1c2ccccc2nc(/C=C/c2cccnc2)n1CCc1ccccc1	17.8µM*	-9.8%	5.1%	-23.0%	50.1µM*	35.5µM*
C/C(=N\NC(=O)c1cc2ccccc2cc1O)c1ccccn1	17.8µM*	13.4%	?	19.9%[57 µM]	.	10µM*

Compound activity from PubChem.
